# Experimental data: article PMC4081100, “A DNA-binding-site landscape and regulatory network analysis for NAC transcription factors in Arabidopsis thaliana”
# Tests used:
# Assay in all cases: universal protein binding microarray (PBM); transcription factors of Arabidopsis thaliana; high values mean tight binding
# GST-ANAC092(1-176) = molecular target: T1, GST-ANAC092(1-176) (Arabidopsis thaliana, UniProt Q9FKA0 1-176); conditions: protein: recombinant; tags: GST; chain copies: 2; dsDNA, one strand shown
# T1 sequence: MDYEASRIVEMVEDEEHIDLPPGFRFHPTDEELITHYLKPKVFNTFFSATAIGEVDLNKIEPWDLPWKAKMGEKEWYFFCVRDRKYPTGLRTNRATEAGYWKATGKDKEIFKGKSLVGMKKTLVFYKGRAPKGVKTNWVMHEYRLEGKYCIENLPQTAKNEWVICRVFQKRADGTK
# In short: (§1)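 Binding is expressed as the normalised enrichment score (E-score). Proteins carrying a GST tag, whether NAC-domain, full-length or DNA-binding-domain forms, were induced in cells, and zinc acetate was added for zinc-finger proteins. After purification on glutathione–Sepharose 4B and quantification by A280 or anti-GST western blot, each was applied in duplicate at 200 to 500 nM final to custom all-10-mer Agilent 4 × 180K arrays made double-stranded by primer extension. Gapped and ungapped 8-mers were scored.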
# GST-ANAC019 NAC domain = molecular target: T2, GST-ANAC019 NAC domain (Arabidopsis thaliana, UniProt Q9C932 14-162); conditions: protein: recombinant; tags: GST; chain copies: 2; dsDNA, one strand shown
# T2 sequence: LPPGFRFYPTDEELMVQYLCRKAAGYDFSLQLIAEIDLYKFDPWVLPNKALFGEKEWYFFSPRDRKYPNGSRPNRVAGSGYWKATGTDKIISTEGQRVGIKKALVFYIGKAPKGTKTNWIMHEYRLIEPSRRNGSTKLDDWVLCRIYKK
# In short: as §1
# [1] = molecular target: T3, GST-ANAC092(1-285) full length (Arabidopsis thaliana, UniProt Q9FKA0 1-285); conditions: protein: recombinant; tags: GST; chain copies: 2; dsDNA, one strand shown
# T3 sequence: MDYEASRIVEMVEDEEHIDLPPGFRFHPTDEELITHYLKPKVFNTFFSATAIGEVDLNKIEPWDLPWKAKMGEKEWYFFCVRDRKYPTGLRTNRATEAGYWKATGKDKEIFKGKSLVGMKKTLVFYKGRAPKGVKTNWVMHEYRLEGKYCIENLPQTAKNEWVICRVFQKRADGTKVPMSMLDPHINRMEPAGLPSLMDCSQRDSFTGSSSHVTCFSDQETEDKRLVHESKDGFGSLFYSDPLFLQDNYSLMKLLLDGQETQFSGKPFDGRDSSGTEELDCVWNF
# In short: as §1
# GST-NST2(1-184) = molecular target: T4, GST-NST2(1-184) (Arabidopsis thaliana, UniProt Q9M274 1-184); conditions: protein: recombinant; tags: GST; chain copies: 2; dsDNA, one strand shown
# T4 sequence: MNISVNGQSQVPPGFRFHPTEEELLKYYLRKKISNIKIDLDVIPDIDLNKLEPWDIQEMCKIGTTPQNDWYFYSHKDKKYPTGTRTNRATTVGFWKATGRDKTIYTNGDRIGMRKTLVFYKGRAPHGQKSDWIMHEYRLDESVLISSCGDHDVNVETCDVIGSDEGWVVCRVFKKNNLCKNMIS
# In short: as §1
# GST-SND1(1-203) = molecular target: T5, GST-SND1(1-203) (Arabidopsis thaliana, UniProt Q9LPI7 1-203); conditions: protein: recombinant; tags: GST; chain copies: 2; dsDNA, one strand shown
# T5 sequence: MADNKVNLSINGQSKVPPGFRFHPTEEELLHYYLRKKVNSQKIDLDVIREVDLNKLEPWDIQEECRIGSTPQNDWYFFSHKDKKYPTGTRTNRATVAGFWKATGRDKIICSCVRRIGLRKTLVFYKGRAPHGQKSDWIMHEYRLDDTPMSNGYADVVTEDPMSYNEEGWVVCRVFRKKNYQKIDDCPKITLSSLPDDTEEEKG
# In short: as §1
# GST-WRKY1(266-371) = GST-WRKY1(266-371) (Arabidopsis thaliana, UniProt Q9SI37 266-371); conditions: protein: recombinant; tags: GST; dsDNA, one strand shown
# Sequence of GST-WRKY1(266-371) (Q9SI37 266-371): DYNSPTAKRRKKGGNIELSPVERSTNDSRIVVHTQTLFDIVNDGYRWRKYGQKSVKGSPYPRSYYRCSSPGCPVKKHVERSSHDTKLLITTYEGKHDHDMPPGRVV
# In short: as §1
# GST-NTL6(1-168) = GST-NTL6(1-168) (Arabidopsis thaliana, UniProt Q9SCK6 1-168); conditions: protein: recombinant; tags: GST; chain copies: 2; dsDNA, one strand shown
# Sequence of GST-NTL6(1-168) (Q9SCK6 1-168): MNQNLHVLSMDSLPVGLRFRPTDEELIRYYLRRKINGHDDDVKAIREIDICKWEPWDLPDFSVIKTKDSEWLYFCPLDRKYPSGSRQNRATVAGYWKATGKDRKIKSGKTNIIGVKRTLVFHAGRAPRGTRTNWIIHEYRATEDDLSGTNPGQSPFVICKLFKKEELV
# In short: as §1
# GST-NTL8 NAC domain = molecular target: T6, GST-NTL8 NAC domain (Arabidopsis thaliana, UniProt Q9XIN7 14-156); conditions: protein: recombinant; tags: GST; chain copies: 2; dsDNA, one strand shown
# T6 sequence: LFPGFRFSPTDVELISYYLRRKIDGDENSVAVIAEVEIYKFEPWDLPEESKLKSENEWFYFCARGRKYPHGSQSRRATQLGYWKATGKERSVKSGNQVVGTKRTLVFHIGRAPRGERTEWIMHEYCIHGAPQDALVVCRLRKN
# In short: as §1
# GST-ANAC055(1-171) = molecular target: T7, GST-ANAC055(1-171) (Arabidopsis thaliana, UniProt Q9LDY8 1-171); conditions: protein: recombinant; tags: GST; chain copies: 2; dsDNA, one strand shown
# T7 sequence: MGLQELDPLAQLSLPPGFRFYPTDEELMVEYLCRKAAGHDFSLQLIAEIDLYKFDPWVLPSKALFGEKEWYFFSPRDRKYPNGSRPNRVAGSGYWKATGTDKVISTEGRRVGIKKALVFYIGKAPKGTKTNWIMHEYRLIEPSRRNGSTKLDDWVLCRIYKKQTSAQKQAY
# In short: as §1
# GST-ATAF1 NAC domain = molecular target: T8, GST-ATAF1 NAC domain (Arabidopsis thaliana, UniProt Q39013 7-158); conditions: protein: recombinant; tags: GST; chain copies: 2; dsDNA, one strand shown
# T8 sequence: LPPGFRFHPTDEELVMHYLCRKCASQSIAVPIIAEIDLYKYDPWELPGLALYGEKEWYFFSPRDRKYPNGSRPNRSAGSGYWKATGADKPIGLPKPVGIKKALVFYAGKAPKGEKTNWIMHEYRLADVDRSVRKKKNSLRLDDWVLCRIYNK
# In short: as §1
# GST-NAP(1-166) = molecular target: T9, GST-NAP(1-166) (Arabidopsis thaliana, UniProt O49255 1-166); conditions: protein: recombinant; tags: GST; chain copies: 2; dsDNA, one strand shown
# T9 sequence: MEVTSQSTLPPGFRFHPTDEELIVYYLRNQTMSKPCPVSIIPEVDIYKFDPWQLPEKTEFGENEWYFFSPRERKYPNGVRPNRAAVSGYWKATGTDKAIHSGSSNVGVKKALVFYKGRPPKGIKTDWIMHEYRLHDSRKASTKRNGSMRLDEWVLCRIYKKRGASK
# In short: as §1
# GST-VND3 NAC domain = molecular target: T10, GST-VND3 NAC domain (Arabidopsis thaliana, UniProt Q9FH59 12-162); conditions: protein: recombinant; tags: GST; chain copies: 2; dsDNA, one strand shown
# T10 sequence: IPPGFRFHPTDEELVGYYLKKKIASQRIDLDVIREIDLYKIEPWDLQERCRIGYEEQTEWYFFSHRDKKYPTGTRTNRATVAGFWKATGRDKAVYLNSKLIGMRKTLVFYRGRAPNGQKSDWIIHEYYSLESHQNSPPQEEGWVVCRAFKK
# In short: as §1
# GST-VND7 NAC domain = molecular target: T11, GST-VND7 NAC domain (Arabidopsis thaliana, UniProt Q9C8W9 9-158); conditions: protein: recombinant; tags: GST; chain copies: 2; dsDNA, one strand shown
# T11 sequence: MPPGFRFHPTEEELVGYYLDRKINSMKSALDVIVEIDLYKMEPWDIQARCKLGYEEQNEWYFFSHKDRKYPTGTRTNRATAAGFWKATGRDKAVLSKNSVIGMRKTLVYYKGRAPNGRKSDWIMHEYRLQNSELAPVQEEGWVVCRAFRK
# In short: as §1
sequence,measurement,setting,value
CGTCAAAG,binding signal,GST-ANAC092(1-176),0.0844 E-score
same,binding signal,GST-ANAC019 NAC domain,0.0986 E-score
same,binding signal,[1],0.149 E-score
same,binding signal,GST-NST2(1-184),0.102 E-score
same,binding signal,GST-SND1(1-203),0.199 E-score
same,binding signal,GST-WRKY1(266-371),0.427 E-score
AGGGAAAG,binding signal,GST-ANAC092(1-176),0.0861 E-score
same,binding signal,GST-NTL6(1-168),0.115 E-score
same,binding signal,GST-ANAC019 NAC domain,0.129 E-score
same,binding signal,GST-NTL8 NAC domain,0.473 E-score
same,binding signal,GST-SND1(1-203),0.114 E-score
ACTGACCT,binding signal,GST-NTL8 NAC domain,0.109 E-score
same,binding signal,GST-SND1(1-203),0.0503 E-score
same,binding signal,GST-WRKY1(266-371),0.407 E-score
GTCAAGCA,binding signal,[1],0.106 E-score
same,binding signal,GST-SND1(1-203),0.0699 E-score
same,binding signal,GST-WRKY1(266-371),0.44 E-score
GTCAGTCA,binding signal,[1],0.1 E-score
same,binding signal,GST-SND1(1-203),0.0958 E-score
same,binding signal,GST-WRKY1(266-371),0.426 E-score
CGAAGGAA,binding signal,GST-ANAC092(1-176),0.176 E-score
same,binding signal,GST-NTL6(1-168),0.473 E-score
same,binding signal,GST-ANAC055(1-171),0.0644 E-score
same,binding signal,GST-ATAF1 NAC domain,0.057 E-score
same,binding signal,[1],0.0784 E-score
same,binding signal,GST-NAP(1-166),0.0729 E-score
same,binding signal,GST-NST2(1-184),0.17 E-score
same,binding signal,GST-NTL8 NAC domain,0.459 E-score
same,binding signal,GST-SND1(1-203),0.3 E-score
TCAAGTCA,binding signal,GST-ANAC055(1-171),0.0629 E-score
same,binding signal,GST-ATAF1 NAC domain,0.0801 E-score
same,binding signal,[1],0.196 E-score
same,binding signal,GST-NST2(1-184),0.057 E-score
same,binding signal,GST-SND1(1-203),0.171 E-score
same,binding signal,GST-WRKY1(266-371),0.453 E-score
ACGCGATC,binding signal,GST-ANAC092(1-176),0.314 E-score
same,binding signal,[1],0.402 E-score
same,binding signal,GST-NAP(1-166),0.116 E-score
same,binding signal,GST-NST2(1-184),0.198 E-score
same,binding signal,GST-SND1(1-203),0.364 E-score
ACGCCACC,binding signal,GST-ANAC092(1-176),0.456 E-score
same,binding signal,GST-ANAC019 NAC domain,0.145 E-score
same,binding signal,GST-ANAC055(1-171),0.0815 E-score
same,binding signal,GST-ATAF1 NAC domain,0.262 E-score
same,binding signal,[1],0.472 E-score
same,binding signal,GST-NAP(1-166),0.0741 E-score
same,binding signal,GST-NST2(1-184),0.276 E-score
same,binding signal,GST-SND1(1-203),0.408 E-score
GTCAACGA,binding signal,GST-VND3 NAC domain,0.0713 E-score
same,binding signal,GST-VND7 NAC domain,0.104 E-score
same,binding signal,GST-WRKY1(266-371),0.486 E-score
AAGGAAGC,binding signal,GST-ANAC092(1-176),0.219 E-score
same,binding signal,GST-NTL6(1-168),0.43 E-score
same,binding signal,GST-ANAC055(1-171),0.0894 E-score
same,binding signal,[1],0.13 E-score
same,binding signal,GST-NST2(1-184),0.185 E-score
same,binding signal,GST-NTL8 NAC domain,0.188 E-score
same,binding signal,GST-SND1(1-203),0.175 E-score
AAGACCAA,binding signal,GST-NTL6(1-168),0.18 E-score
same,binding signal,GST-ANAC019 NAC domain,0.0878 E-score
same,binding signal,GST-ANAC055(1-171),0.172 E-score
same,binding signal,GST-ATAF1 NAC domain,0.105 E-score
same,binding signal,[1],0.124 E-score
same,binding signal,GST-NST2(1-184),0.18 E-score
same,binding signal,GST-VND3 NAC domain,0.151 E-score
same,binding signal,GST-VND7 NAC domain,0.124 E-score
same,binding signal,GST-WRKY1(266-371),0.42 E-score
